In the supplement of paper PMC6555819:

Legend:
Test in all cases: PBM binding z-score (relative to random genomic background probes); higher = stronger binding; sequences stand for … in GC…GCGATTGACAGCGTAGAATGAAGG
[1] = system: FXR:RXRa (NR concentration 270 nM, RXRa partner concentration 90 nM)
Outline: (§1)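 Random background probes are the reference for binding z-scores. These scores derive from regression-normalized fluorescence on custom Agilent 4×180K protein-binding microarrays incubated 1 h with ligand-free nuclear receptor dimers. Binding was detected with antibodies against each partner (one per run).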

[2] = system: LXRa:RXRa (NR concentration 270 nM, RXRa partner concentration 90 nM)
Outline: as §1

[3] = system: LXRa homodimer (NR concentration 270 nM)
Outline: as §1

[4] = system: LXRb:RXRa (NR concentration 270 nM, RXRa partner concentration 90 nM)
Outline: as §1

[5] = system: LXRb homodimer (NR concentration 270 nM)
Outline: as §1

[6] = system: PPARa:RXRa (NR concentration 270 nM, RXRa partner concentration 90 nM)
Outline: as §1

[7] = system: PPARg:RXRa (NR concentration 180 nM, RXRa partner concentration 90 nM)
Outline: as §1

[8] = system: PPARg:RXRa 270nM:90nM, anti-RXR (NR concentration 270 nM, RXRa partner concentration 90 nM)
Outline: as §1

[9] = system: PPARg:RXRa 30nM:10nM, anti-RXR (NR concentration 30 nM, RXRa partner concentration 10 nM)
Outline: as §1

[10] = system: PPARg:RXRa 90nM:30nM, anti-RXR (NR concentration 90 nM, RXRa partner concentration 30 nM)
Outline: as §1

| Sequence | PBM binding z-score [1] | PBM binding z-score [2] | PBM binding z-score [3] | PBM binding z-score [4] | PBM binding z-score [5] | PBM binding z-score [6] | PBM binding z-score [7] | PBM binding z-score [8] | PBM binding z-score [9] | PBM binding z-score [10] |
| --- | --- | --- | --- | --- | --- | --- | --- | --- | --- | --- |
| TCTAGCAGTCCAGAGGGTCACTCAAGAGGTACGG | 0.754 | 0.962 | -0.326 | 1.19 | -1.12 | 2.06 | 0.609 | 1.52 | 2.05 | 1.63 |
| ATCGAAAGGTCGTGAGGTGAGCATACAGAAAGGC | 4.88 | 3.62 | -0.0763 | 2.89 | 0.368 | 4.84 | 3.58 | 4.56 | 1.29 | 2.96 |
| ATCTCTAGGTAAAGTTCAGTGAAAGATCGATAGA | 1.38 | 2.08 | 1.69 | 1.3 | 0.964 | 2.35 | 3.26 | 4.38 | 2.33 | 3.93 |
| CGAACTAGGTCATTGACAGGCCAGTGAATAGTAA | 4.02 | 2.69 | -0.0414 | 1.9 | -0.365 | 4.67 | 7.02 | 6.4 | 3.9 | 5.91 |
| TAGCCTAGGACAGATCGGGCCAGTATACGCTATA | -1.33 | -1.15 | -0.706 | -1.34 | -0.794 | -1.96 | 0.367 | -0.842 | -0.355 | -0.623 |
| CTCGAAAGGTCGGATGAGGTGAGTATACGGATAA | 2.61 | 2.09 | 0.0368 | 1.69 | -0.334 | 3.17 | 1.02 | 1.66 | 0.432 | 0.958 |
| TCTAGTTGGTCAAAGGTCACAGACTCGAAATGCG | 6.15 | 6.04 | 3.48 | 5.55 | 1.44 | 6.87 | 11.5 | 10 | 10.8 | 11.2 |
| ATCTCTAGGTAAAGGTAGTTCAGTGAATGCAAAT | 0.462 | 2.47 | 0.775 | 0.88 | 0.769 | 1.08 | 0.966 | 2.17 | 0.811 | 1.4 |
| GCTGCTAGGTCAACTGATGATCAGCTAAAGCTCG | 3.88 | 2.96 | -0.334 | 2.02 | 0.0909 | 3.68 | 2.88 | 3.19 | 0.694 | 2.07 |
| CAAACTAGGCCACAGAGGTCAAAGTCCGTGCGTA | 5.06 | 5.36 | 5.33 | 5.13 | 0.98 | 5.87 | 7.19 | 6.39 | 4.5 | 5.82 |
| ACTAGCAGGCCAAGTTTGGGTGACTCAAACAAAG | -0.397 | -0.73 | -0.818 | -0.554 | -0.715 | -0.036 | -0.341 | -0.319 | -0.347 | -0.213 |
| ATATGTAGGTTATCGTGTCATTCAGTTTGCGCAT | 0.97 | 1.3 | 0.641 | 1.5 | 0.855 | 3.55 | 5.76 | 5.11 | 2.48 | 4.38 |
| AATACAGGGTCACTAGGCCTGAGTAGGTACGAAT | 6.29 | 4.71 | 0.651 | 3.72 | 0.544 | 5.53 | 6.71 | 5.29 | 2.26 | 4.42 |
| GTAACGAGGGCAAAGTTGATAGCATCTGTCGACG | 1.48 | 1.29 | -0.238 | 1.17 | 0.169 | 4.2 | 7.58 | 7.24 | 6.77 | 7.65 |
| CGAACTAGGTCAAGGTCAAAGTCGGTTTGTGCCA | 6.55 | 5.52 | 3.7 | 4.39 | 1.14 | 5.86 | 9.77 | 7.93 | 6.78 | 8.09 |
| CCGACTGGGGCAAAAAGGTTACCATACCATCCGG | 0.468 | 0.384 | -0.0503 | 1.14 | -0.735 | 2.38 | 1.48 | 1.95 | 0.214 | 1.25 |
| CGTCCAAGGTCAAAGGAGGTCAGTGAAGACAGAT | 7.79 | 7.44 | 4.18 | 5.88 | 1.51 | 6.08 | 5.84 | 5.46 | 2.75 | 4.81 |
| ACAATGAGGTTATTAAGATCAGGGAATTGCGGTC | 1.54 | 1.7 | 0.283 | 1.26 | 0.952 | 2.42 | 1.45 | 1.7 | 0.622 | 1.3 |
| AATTCAGGGTCATCGTAGGCCAGAGTACGCACAG | 7.63 | 6.71 | 4.2 | 5.55 | 2.29 | 6.2 | 7.36 | 7.02 | 3.49 | 5.72 |
| TCATATAGGTAATTGCTAGGTGAAAGTCCGATCT | 0.86 | 0.654 | 0.0873 | 0.781 | 0.17 | 1.41 | 0.771 | 2.36 | 3.67 | 3.02 |
| GGAACGAGTGCATTCGAGTTGATAGCATGGCGAT | -0.159 | 0.374 | -0.89 | -0.659 | -1.1 | -0.426 | 0.302 | -0.652 | -0.79 | -1.09 |
| ACTAGCAGGCCAAGGGTCACGCAAGATTAGTCCG | 3.81 | 3.6 | 0.279 | 3.53 | -0.566 | 5.24 | 9.04 | 7.85 | 7.41 | 7.99 |
| CGTCCAAGGTCAAGGTCAGTGCAAGAGACTCGAA | 7.47 | 5.77 | 1.19 | 4.77 | 0.528 | 5.84 | 6.07 | 6.18 | 2.4 | 5.09 |
